High-throughput results (PubChem BioAssay)
MARV entry inh = blocks Marburg virus binding to or entry into cells; Potency, µM (top dose mostly 37.8 µM), without a hit: at the top dose activity change, negative = inhibition, actives largely listed as inhibitors; Marburg virus pseudotyped entry inhibition, cell reporter; AID 540276; 300,000 tested, 1.8% active; calls by dose curve; tested in HEK293 cells; also: potency is read from the fitted curve at half-maximal effect
Vaccinia mCherry = vaccinia inhibition (mCherry reporter). Vaccinia virus mCherry reporter infection, fluorescence. Potency, µM (highest dose often 36.5 µM), for the others: at the top dose activity change, negative = inhibition, usual class: inhibitors. 310,000 tested, 0.63% active; calls by dose curve; tested in A549 cells; also: potency is read from the fitted curve at half-maximal effect; nearly all actives have a fitted effect of over 35% in size
HCMV antiviral = blocks human cytomegalovirus replication; HFF cells, HCMV-luciferase reporter, 72 h; stronger effect = lower value; activity change, negative = inhibition, % at 57.5 µM; 410,000 tested, 4.5% active; AID 1259415; in the data active = activity change below about -60%; inconclusive = no clear call, values can overlap the other calls; inactive = above about -39%
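Screen run at 2 compound doses on HFFs infected with reporter HCMV, MOI 1 PFU/cell. Luciferase activity from cell lysates at 72 h post infection gave inhibition relative to buffer-only and Salinomycin wells.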
FMDV antiviral = blocks foot and mouth disease virus. FMDV antiviral cell-based qHTS. Potency, µM (titrated, usually from 57.9 µM), for the others: top-dose activity change, negative = inhibition, hits mostly inhibitors. 410,000 tested, 1.2% active. AID 1159524; calls by dose curve; tested in HEK293T cells; also: read-out not given here; potency is read from the fitted curve at half-maximal effect; nearly all actives have a fitted effect of over 45% in size
VACV Venus inh = vaccinia inhibition (Venus reporter); 330,000 tested, 0.46% active; Vaccinia virus Venus reporter expression, fluorescence; AID 720580; Potency, µM (doses to about 36.5 µM), for the others: top-dose activity change, negative = inhibition, actives largely listed as inhibitors; calls by dose curve; tested in A549 cells; also: potency is read from the fitted curve at half-maximal effect; nearly all actives have a fitted effect of over 30% in size
LASV entry inh = Lassa virus entry inhibition; Lassa virus pseudotype entry inhibition, cell reporter; Potency, µM (titrated, usually from 37.9 µM), for inactives: at the highest dose activity change, negative = inhibition, actives largely listed as inhibitors; 300,000 tested, 1.2% active; AID 540256; calls by dose curve; tested in HEK293 cells; also: potency is read from the fitted curve at half-maximal effect; nearly all actives have a fitted effect of over 50% in size
The depositor's hits bear a star; i = inactive; ? = inconclusive; · = not tested or not shown; [ ] = another dose, or the depositor's remark. Hits are enriched below; roughly 6.5% of the tested compounds scored in any of these assays. % is scaled to controls: 0 for no effect and ±100 for the full control effect.

SMILES	MARV entry inh	Vaccinia mCherry	HCMV antiviral	FMDV antiviral	VACV Venus inh	LASV entry inh
Cc1cccc(-n2ncc3c2CCCC3NC(=O)c2cccs2)c1C (stereo not given)	·	?	-75*	?	-25%	·
Cc1cc(C(=O)NCc2nnc3n2CCN(Cc2ccc4c(c2)Cc2ccccc2-4)CC3)c(C)o1	·	-10%	·	-28%	-6%	·
COC(=O)C(=C/C(C)=C/c1cccs1)C(=O)OC	?	-17%	-26	28µM*	-14%	?
Cc1ncc2c(c1CNC(=O)/C=C/c1cccs1)CCN(C(=O)C1CC(=O)OC13CCCCC3)C2 (stereo not given)	·	-13%	·	-1%	9%	·
C=CCN1[C@@H](C)[C@H](c2ccccc2)Oc2cccc(N3CCCC3)c2S1(=O)=O	·	·	-31	·	·	·
C=CCOc1ccc(/C=N\NC(N)=S)cc1	·	·	1	30%	·	·
Cc1cc(SCC(=O)N/N=C/c2ccc(O)cc2O)nc2ccccc12	?	1.1µM*	3	-25%	?	?
O=C1N(c2ccccc2)C[C@@H]2C[C@@H](c3cc4ccccc4o3)N3CCC[C@@]123	?	0.89µM*	-99*	-29%	?	?
Cc1cc(NC(=O)CSc2nnc(-c3ccccc3)c(-c3ccccc3)n2)no1	?	-22%	-62*	?	-20%	?
c1ccc(COc2ncnc3c2ncn3CCCNC2CCN(Cc3ccccc3)CC2)cc1	·	-30%	-86*	?	?	·
Cn1cc([N+](=O)[O-])c(C(=O)Nc2cc(Oc3ccccc3)cc([N+](=O)[O-])c2)n1	?	14µM*	-99*	?	?	?
CCOc1cc(N2CCOCC2)c(OCC)cc1NC(=O)COC(=O)CCOc1ccc(C(C)(C)C)cc1	5%	i	3	-5%	-12%	?
CC(C)OCCCNC(=O)c1ccc(CSc2nc3cccnc3n2Cc2ccccc2)cc1	·	-29%	-98*	-22%	-22%	2%[46.1 µM]
CC1CCN(C(=O)c2ncn3c2C(=O)NC[C@@H]3C)CC1	·	·	-14	·	·	·
CCCCCn1c(=O)[nH]c2cc(C(=O)NCc3ccccc3)ccc2c1=O	-4%[46.1 µM]	-5%	-23	0%	-1%	2%[46.1 µM]
CCOC(=O)c1sc(NNC(=O)c2ccc(C)cc2)nc1C	-12%[46.1 µM]	-23%[7.34 µM]	39	26%	-5%[7.34 µM]	-27%
Cn1c(=O)c2nncnc2n(C)c1=O	1%	i	-35	-16%	-8%	8%
COc1cccc2c1C(=O)/C(=C\c1ccc(N(C)C)cc1)C2	·	-24%	·	·	213%	·
CCN(c1ccccc1)S(=O)(=O)c1ccc(NC(=O)c2nc(S(C)(=O)=O)ncc2Cl)cc1	-24%[46.1 µM]	?	-100*	28µM*	?	?
Cc1ccc(S(=O)(=O)NCC(Nc2cccc(Cl)c2)c2ccccc2)cc1 (stereo not given)	?	?	-103*	-1%	?	?
CCOc1ccc(CCNC(=O)c2cccc(S(=O)(=O)N3CCOCC3)c2)cc1OCC	2%	i	5	-22%	-17%	-21%
Cc1cc(C(=O)NNC(=O)c2c(-c3c(Cl)cccc3Cl)noc2C)no1	27%	-16%	4	-8%	-5%	7%
CC(C)C[C@H](NC(=O)[C@H](Cc1ccccc1)NC(=O)c1cnccn1)B(O)O	·	·	-99*	·	·	·
Cc1cccc(N2CCN(C(=O)c3ccc(CNc4c(N5CCC(C)CC5)c(=O)c4=O)cc3)CC2C)c1 (stereo not given)	·	-12%	-60*	?	?	·
COc1ccc(CCNC(=O)Cn2cccc2C(=O)c2ccccc2)c(OC)c1	·	·	-96*	4%	·	·
Cc1cc(N2CCN(S(=O)(=O)c3ccc(Cl)cc3)CC2)c2ccccc2n1	?	?	-87*	·	?	16µM*
Cc1ccc(C(=O)NCCn2cc(SCC(=O)Nc3cc(C)on3)c3ccccc32)cc1	-5%	i	-19	-13%	-23%	·
Cc1ccc(C2(C)NC(=O)N(CC(=O)Nc3ccc(Cl)c(S(=O)(=O)N4CCCCC4)c3)C2=O)cc1 (stereo not given)	11µM*	-13%	0	-22%	?	-27%
COC(=O)C1=CN(CC2CCCO2)C=C(C(=O)OC)C1c1ccccc1C(F)(F)F (stereo not given)	7%[46.1 µM]	i	-21	-21%	-8%	-14%
N#Cc1cccc(NC(=O)CNc2cccc(S(=O)(=O)N3CCCCC3)c2)c1	?	-14%	?	35µM*	-7%	-21%
